Reference: PubChem BioAssay (NCI)
Compounds without any hit were thinned out: in the full panel of roughly 79,000, 15% have a hit. The source made the active and inactive calls. Rule as the data show it: active = growth inhibition above about 70%; inactive = the rest.

Legend:
[1] = NCI Yeast Anticancer Drug Screen. Data for the rad52 strain (AID 147);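 also: 0% = growth of vehicle-treated control cultures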; details: S. cerevisiae rad52 mutant growth inhibition, stronger effect = higher value
In short: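 Read-out: growth inhibition versus vehicle-treated controls. Cells were a DNA repair-deficient yeast strain treated with compounds.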

[2] = NCI Yeast Anticancer Drug Screen. Data for the wt1 strain (AID 149);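 also: 0% = growth of vehicle-treated wt1 cultures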; details: S. cerevisiae wt1 strain (SPY 50644) growth inhibition, stronger effect = higher value
In short: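 wt1 strain grown with compound or vehicle; inhibition taken from the growth difference.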

[3] = NCI Yeast Anticancer Drug Screen. Data for the rad50EPP+ strain (AID 151);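 also: 0% = growth of vehicle-treated control cultures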; details: S. cerevisiae rad50 mutant strain, stronger effect = higher value
In short: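 Growth inhibition read against vehicle controls in rad50EPP+ yeast, a strain altered in DNA damage repair, after compound exposure.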

[4] = NCI Yeast Anticancer Drug Screen. Data for the mgt1 strain (AID 153); details: S. cerevisiae mgt1 mutant growth inhibition, stronger effect = higher value
In short: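 mgt1 yeast grown with test compound; read-out is growth inhibition versus vehicle-treated cultures.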

[5] = NCI Yeast Anticancer Drug Screen. Data for the rad50 strain (AID 155);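 also: 0% = growth of vehicle-only cultures of the same strain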; details: S. cerevisiae rad50 strain growth inhibition, stronger effect = higher value
In short: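 DNA repair mutant yeast, compound exposure, growth read-out; inhibition is taken relative to vehicle.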

[6] = NCI Yeast Anticancer Drug Screen. Data for the mec2-1 strain (AID 157); details: S. cerevisiae mec2-1 strain, stronger effect = higher value
In short: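 Yeast mec2-1 mutant treated with compound. Readout: growth inhibition vs vehicle controls.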

[7] = NCI Yeast Anticancer Drug Screen. Data for the rad14 strain (AID 159);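 also: 0% = growth of vehicle-treated control cultures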; details: S. cerevisiae rad14 strain growth inhibition, stronger effect = higher value
In short: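 DNA repair-defective yeast, compound-exposed; % growth inhibition derived by comparison with vehicle-treated controls.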

[8] = NCI Yeast Anticancer Drug Screen. Data for the sgs1 mgt1 strain (AID 161);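 also: 0% = growth of cultures given vehicle only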; details: S. cerevisiae sgs1 mgt1 strain, stronger effect = higher value
In short: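 Read-out: growth inhibition vs vehicle controls. Cells: mutant yeast strain deficient in DNA damage repair.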

[9] = NCI Yeast Anticancer Drug Screen. Data for the CLN2oe strain (AID 163);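 also: 0% = growth of vehicle-only control cultures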; details: S. cerevisiae CLN2oe strain, stronger effect = higher value
In short: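 Read-out: yeast growth inhibition, expressed relative to vehicle-only controls. The strain bears an engineered cell-cycle alteration.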

[10] = NCI Yeast Anticancer Drug Screen. Data for the cln2 rad14 strain (AID 165);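 also: 0% = growth equal to vehicle treated cultures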; details: S. cerevisiae cln2 rad14 strain, stronger effect = higher value
In short: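 cln2 rad14 yeast strain; compound exposure; growth inhibition read vs vehicle controls.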

[11] = NCI Yeast Anticancer Drug Screen. Data for the bub3 strain (AID 167); details: S. cerevisiae bub3 mutant strain, stronger effect = higher value
In short: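 In this screen, a yeast mutant lacking normal mitotic checkpoint function is challenged with compound. Relative growth versus vehicle gives the inhibition value.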

[12] = NCI Yeast Anticancer Drug Screen. Data for the wt2 strain (AID 169);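 also: 0% = growth of vehicle-treated yeast cultures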; details: S. cerevisiae wt2 strain growth inhibition, stronger effect = higher value
In short: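 Read-out: growth inhibition versus vehicle-treated control cultures after compound exposure of the yeast strain.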

[13] = NCI Yeast Anticancer Drug Screen. Data for the mlh1 strain (AID 171);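 also: 0% = growth of vehicle-treated control cultures of the same strain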; details: S. cerevisiae mlh1 strain growth inhibition, stronger effect = higher value
In short: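 Read-out: growth inhibition versus vehicle controls. Strain: engineered yeast with a defined DNA repair or cell cycle defect, compound-treated.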

[14] = NCI Yeast Anticancer Drug Screen. Data for the sgs1 strain (AID 173);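 also: 0% = growth of vehicle-only control cultures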; details: S. cerevisiae sgs1 mutant, stronger effect = higher value
In short: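 Read-out: yeast growth inhibition relative to vehicle controls, following compound exposure of a strain with a defined DNA repair/cell cycle alteration.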

[15] = NCI Yeast Anticancer Drug Screen. Data for the mlh1 rad18 strain (AID 175); details: S. cerevisiae mlh1 rad18 strain growth inhibition, stronger effect = higher value
In short: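 Yeast w/ defined DNA-repair lesions; compound exposure; growth vs vehicle controls → % inhibition.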

[16] = NCI Yeast Anticancer Drug Screen. Data for the rad18 strain (AID 177); details: S. cerevisiae rad18 mutant growth inhibition, stronger effect = higher value
In short: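 Readout: growth inhibition vs vehicle controls. Cells: genetically altered yeast strain, DNA repair defect.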

[17] = at 5.0 µM (retest, dose inferred, filed as 0.5)
[18] = at 50.0 µM (retest, dose inferred, filed as 5.0)

Measured: growth inhibition

Cc1c([N+](=O)[O-])oc2ccc3ccccc3c12
active: [1]; at 11.0 µM 86% | [1]; at 33.0 µM 94% | [1]; at 100.0 µM 92% | [3]; at 11.0 µM 79% | [3]; at 33.0 µM 91% | [3]; at 100.0 µM 88% | [5]; [17] 70% | [5]; at 33.0 µM 88% | [5]; [18] 90% | [5]; at 50.0 µM 87% | [5]; at 100.0 µM 92% | [6]; [18] 90% | [6]; at 50.0 µM 94.8% | [6]; at 100.0 µM 91% | [7]; at 3.7 µM 84% | [7]; at 11.0 µM 86% | [7]; at 33.0 µM 96% | [7]; at 100.0 µM 93% | [8]; [17] 76% | [8]; [18] 92% | [8]; at 50.0 µM 84.4% | [10]; [17] 81% | [10]; [18] 96% | [10]; at 50.0 µM 97% | [14]; at 11.0 µM 78% | [14]; at 33.0 µM 86% | [14]; at 100.0 µM 89% | [15]; [17] 82% | [15]; [18] 94% | [15]; at 50.0 µM 95.3% | [16]; at 1.2 µM 95% | [16]; at 3.7 µM 96% | [16]; at 11.0 µM 96% | [16]; at 33.0 µM 95% | [16]; at 100.0 µM 94%
inactive: [1]; at 1.2 µM 23% | [1]; at 3.7 µM 50% | [2]; at 1.2 µM 2% | [2]; at 3.7 µM 2% | [2]; at 11.0 µM 4% | [2]; at 33.0 µM 11% | [2]; at 100.0 µM 21% | [3]; at 1.2 µM 26% | [3]; at 3.7 µM 50% | [4]; at 1.2 µM -8% | [4]; at 3.7 µM -1% | [4]; at 11.0 µM 3% | [4]; at 33.0 µM 8% | [4]; at 100.0 µM 22% | [5]; at 1.2 µM 26% | [5]; at 3.7 µM 48% | [5]; at 11.0 µM 69% | [6]; at 1.2 µM 6% | [6]; at 3.7 µM 6% | [6]; [17] 18% | [6]; at 11.0 µM 21% | [6]; at 33.0 µM 51% | [7]; at 1.2 µM 43% | [9]; at 1.2 µM -6% | [9]; at 3.7 µM -8% | [9]; at 11.0 µM -6% | [9]; at 33.0 µM 3% | [9]; at 100.0 µM 6% | [11]; at 1.2 µM -11% | [11]; at 3.7 µM -17% | [11]; [17] -66% | [11]; at 11.0 µM -11% | [11]; at 33.0 µM -18% | [11]; [18] -11% | [11]; at 50.0 µM 12.4% | [11]; at 100.0 µM 0% | [12]; at 1.2 µM 1% | [12]; at 3.7 µM 2% | [12]; at 11.0 µM 6% | [12]; at 33.0 µM 14% | [12]; at 100.0 µM 26% | [13]; at 1.2 µM -1% | [13]; at 3.7 µM 1% | [13]; at 11.0 µM -2% | [13]; at 33.0 µM 15% | [13]; at 100.0 µM 35% | [14]; at 1.2 µM 49% | [14]; at 3.7 µM 69%

CCOP(=S)(S)OCC.[Pd]
active: [1]; at 11.0 µM 75% | [1]; at 33.0 µM 82% | [1]; at 100.0 µM 80% | [2]; at 11.0 µM 93% | [2]; at 33.0 µM 89% | [2]; at 100.0 µM 83% | [4]; at 33.0 µM 82% | [4]; at 100.0 µM 82% | [5]; at 11.0 µM 95% | [5]; at 33.0 µM 91% | [5]; at 50.0 µM 79.4% | [5]; at 100.0 µM 92% | [6]; [17] 80% | [6]; at 11.0 µM 95% | [6]; at 33.0 µM 87% | [6]; at 100.0 µM 85% | [7]; at 33.0 µM 75% | [7]; at 100.0 µM 75% | [8]; at 50.0 µM 76.1% | [9]; at 33.0 µM 76% | [9]; at 100.0 µM 77% | [10]; at 50.0 µM 76.5% | [11]; [17] 84% | [11]; at 11.0 µM 94% | [11]; at 33.0 µM 90% | [11]; [18] 86% | [11]; at 50.0 µM 80.9% | [11]; at 100.0 µM 83% | [12]; at 11.0 µM 95% | [12]; at 33.0 µM 91% | [12]; at 100.0 µM 85% | [13]; at 11.0 µM 94% | [13]; at 33.0 µM 88% | [13]; at 100.0 µM 84% | [14]; at 3.7 µM 77% | [14]; at 11.0 µM 95% | [14]; at 33.0 µM 93% | [14]; at 100.0 µM 88% | [15]; [17] 83% | [15]; at 50.0 µM 79.5% | [16]; at 3.7 µM 86% | [16]; at 11.0 µM 98% | [16]; at 33.0 µM 96% | [16]; at 100.0 µM 93%
inactive: [1]; at 1.2 µM 5% | [1]; at 3.7 µM 45% | [2]; at 1.2 µM 2% | [2]; at 3.7 µM 55% | [3]; at 1.2 µM 0% | [3]; at 3.7 µM 11% | [3]; at 11.0 µM 24% | [3]; at 33.0 µM 20% | [3]; at 100.0 µM 8% | [4]; at 1.2 µM -2% | [4]; at 3.7 µM 17% | [4]; at 11.0 µM 68% | [5]; at 1.2 µM 12% | [5]; at 3.7 µM 57% | [5]; [17] 67% | [5]; [18] 32% | [6]; at 1.2 µM 10% | [6]; at 3.7 µM 67% | [6]; [18] 51% | [6]; at 50.0 µM 67.9% | [7]; at 1.2 µM 0% | [7]; at 3.7 µM 17% | [7]; at 11.0 µM 60% | [8]; [17] 57% | [8]; [18] 36% | [9]; at 1.2 µM -3% | [9]; at 3.7 µM 20% | [9]; at 11.0 µM 59% | [10]; [17] 23% | [10]; [18] 9% | [11]; at 1.2 µM 6% | [11]; at 3.7 µM 63% | [12]; at 1.2 µM -2% | [12]; at 3.7 µM 59% | [13]; at 1.2 µM 4% | [13]; at 3.7 µM 56% | [14]; at 1.2 µM 13% | [15]; [18] 56% | [16]; at 1.2 µM 15%
